# Laboratory results as given in PubChem BioAssay AID1159580 (chemical genetic matrix, 2015).
# “And” between values parts separate entries of the source, which are not always exact repeats. Identical values can stand only once. In all, about 5,500 compounds went through this assay and about 2,000 (36%) were called active. Inconclusive results (about 18%) are left out. Cut-off read from the data, not from the text of the source: active = normalized growth mostly below about 0.91 (no sharp cut-off); inconclusive = no clear call, values can overlap the other calls; inactive = mostly above about 0.92. This is one part of the list.
# Assay: chemical genetic growth profiling, strain panel (AID 1159580);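 note: tested at 20 µM; growth read once vehicle control cultures reached saturation at 30 °C; 1 = growth at the plate median or of vehicle wells; lower values mean less growth of the strain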
# Conditions: S. cerevisiae deletion strains, growth OD
structure (smiles),measurement,setting,value
CC(C)=CCCC(C)[C@@H]1CC[C@]2(C)C3=C(CC[C@@]12C)C1(C)CC[C@H](O)C(C)(C)C1CC3 (stereo partly drawn),normalized growth,"locus YAL021C, strain ccr4, stronger effect = lower value",1.04 (inactive)
same,normalized growth,"locus YAL026C, strain drs2, stronger effect = lower value",1.04 (inactive)
same,normalized growth,"locus YAL030W, strain snc1, stronger effect = lower value",1.07 [resistant] (active)
same,normalized growth,"locus YBL061C, strain skt5, stronger effect = lower value",1.08 (inactive)
same,normalized growth,"locus YBR009C, strain hhf1, stronger effect = lower value",1.01 (inactive)
same,normalized growth,"locus YBR021W, strain FUR4, stronger effect = lower value",0.941 (inactive)
same,normalized growth,"locus YBR023C, strain chs3, stronger effect = lower value",1.08 (inactive)
same,normalized growth,"locus YBR171W, strain sec66, stronger effect = lower value",1.06 (inactive)
same,normalized growth,"locus YBR229C, strain ROT2, stronger effect = lower value",1.08 (inactive)
same,normalized growth,"locus YBR231C, strain swc5, stronger effect = lower value",1.09 [resistant] (active)
same,normalized growth,"locus YBR279W, strain paf1, stronger effect = lower value",1.07 [resistant] (active)
same,normalized growth,"locus YCL011C, strain gbp2, stronger effect = lower value",1.07 (inactive)
same,normalized growth,"locus YCL016C, strain dcc1, stronger effect = lower value",1.03 (inactive)
same,normalized growth,"locus YCL029C, strain bik1, stronger effect = lower value",1 (inactive)
same,normalized growth,"locus YCL061C, strain MRC1, stronger effect = lower value",1.06 (inactive)
same,normalized growth,"locus YCL069W, strain vba3, stronger effect = lower value",1.07 (inactive)
same,normalized growth,"locus YCR088W, strain abp1, stronger effect = lower value",1.08 [resistant] (active)
same,normalized growth,"locus YDL005C, strain med2, stronger effect = lower value",1.04 (inactive)
same,normalized growth,"locus YDL035C, strain GPR1, stronger effect = lower value",0.886 (inactive)
same,normalized growth,"locus YDL040C, strain nat1, stronger effect = lower value",1.08 [resistant] (active)
same,normalized growth,"locus YDL074C, strain BRE1, stronger effect = lower value",1.34 [resistant] (active)
same,normalized growth,"locus YDL101C, strain DUN1, stronger effect = lower value",1.02 (inactive)
same,normalized growth,"locus YDL185W, strain tfp1, stronger effect = lower value",1.01 (inactive)
same,normalized growth,"locus YDL192W, strain arf1, stronger effect = lower value",1.02 (inactive)
same,normalized growth,"locus YDR001C, strain nth1, stronger effect = lower value",1.07 (inactive)
same,normalized growth,"locus YDR069C, strain doa4, stronger effect = lower value",1.03 (inactive)
same,normalized growth,"locus YDR101C, strain arx1, stronger effect = lower value",0.967 (inactive)
same,normalized growth,"locus YDR137W, strain rgp1, stronger effect = lower value",0.774 (active)
same,normalized growth,"locus YDR159W, strain sac3, stronger effect = lower value",1.05 (inactive)
same,normalized growth,"locus YDR162C, strain NBP2, stronger effect = lower value",0.913 (inactive)
same,normalized growth,"locus YDR195W, strain ref2",1.13 (inactive)
same,normalized growth,"locus YDR297W, strain sur2, stronger effect = lower value",1.07 (inactive)
same,normalized growth,"locus YDR318W, strain mcm21, stronger effect = lower value",1.01 (inactive)
same,normalized growth,"locus YDR334W, strain swr1, stronger effect = lower value",1.05 (inactive)
same,normalized growth,"locus YDR335W, strain msn5, stronger effect = lower value",1.02 (inactive)
same,normalized growth,"locus YDR388W, stronger effect = lower value",1.03 (inactive)
same,normalized growth,"locus YDR392W, strain spt3, stronger effect = lower value",1.02 (inactive)
same,normalized growth,"locus YDR502C, strain sam2, stronger effect = lower value",0.989 (inactive)
same,normalized growth,"locus YEL003W, strain gim4, stronger effect = lower value",1.02 (inactive)
same,normalized growth,"locus YEL037C, strain rad23, stronger effect = lower value",1.06 (inactive)
same,normalized growth,"locus YEL061C, strain CIN8 (second series), stronger effect = lower value",1.06 (inactive)
same,normalized growth,"locus YER015W, strain faa2, stronger effect = lower value",1.08 [resistant] (active)
same,normalized growth,"locus YER016W, strain bim1, stronger effect = lower value",1.07 (inactive)
same,normalized growth,"locus YER110C, stronger effect = lower value",1.05 (inactive)
same,normalized growth,"locus YER111C, strain swi4, stronger effect = lower value",1.08 (inactive)
same,normalized growth,"locus YER155C, strain BEM2 (second series), stronger effect = lower value",1.09 (inactive)
same,normalized growth,"locus YER155C, strain BEM2, stronger effect = lower value",1.1 [resistant] (active)
same,normalized growth,"locus YER167W, strain BCK2, stronger effect = lower value",1.08 (inactive)
same,normalized growth,"locus YFR010W, strain ubp6, stronger effect = lower value",1 (inactive)
same,normalized growth,"locus YGL078C, strain dbp3, stronger effect = lower value",0.889 (active)
same,normalized growth,"locus YGL086W, strain mad1, stronger effect = lower value",1 (inactive)
same,normalized growth,"locus YGL167C, strain pmr1, stronger effect = lower value",1.08 (inactive)
same,normalized growth,"locus YGL173C, strain kem1, stronger effect = lower value",1.02 (inactive)
same,normalized growth,"locus YGL227W, strain vid30, stronger effect = lower value",1.07 (inactive)
same,normalized growth,"locus YGL240W, strain doc1, stronger effect = lower value",1.02 (inactive)
same,normalized growth,"locus YGL248W, strain PDE1, stronger effect = lower value",1.01 (inactive)
same,normalized growth,"locus YGL253W, strain hxk2, stronger effect = lower value",1.04 (inactive)
same,normalized growth,"locus YGR078C, strain PAC10, stronger effect = lower value",1.13 (inactive)
same,normalized growth,"locus YGR135W, strain pre9, stronger effect = lower value",0.996 (inactive)
same,normalized growth,"locus YGR252W, strain gcn5, stronger effect = lower value",0.985 (inactive)
same,normalized growth,"locus YHR013C, strain ard1, stronger effect = lower value",1.15 (inactive)
same,normalized growth,"locus YHR027C, strain rpn1, stronger effect = lower value",1.06 (inactive)
same,normalized growth,"locus YHR030C, strain SLT2, stronger effect = lower value",1.1 [resistant] (active) and 0.945 (inactive)
same,normalized growth,"locus YHR079C, strain IRE1 (second series), stronger effect = lower value",1.05 (inactive)
same,normalized growth,"locus YHR079C, strain IRE1, stronger effect = lower value",0.877 (inactive)
same,normalized growth,"locus YHR094C, strain hxt1, stronger effect = lower value",1.07 (inactive)
same,normalized growth,"locus YHR129C, strain ARP1, stronger effect = lower value",1.06 (inactive)
same,normalized growth,"locus YHR142W, strain chs7, stronger effect = lower value",1.03 (inactive)
same,normalized growth,"locus YHR200W, strain rpn10, stronger effect = lower value",1.01 (inactive)
same,normalized growth,"locus YIL066C, strain RNR3, stronger effect = lower value",1.03 (inactive)
same,normalized growth,"locus YIL073C, strain SPO22, stronger effect = lower value",1.43 [resistant] (active)
same,normalized growth,"locus YIL125W, strain kgd1, stronger effect = lower value",1.01 (inactive)
same,normalized growth,"locus YIR030C, strain dcg1, stronger effect = lower value",1.06 (inactive)
same,normalized growth,"locus YJL092W, strain hpr5, stronger effect = lower value",1.08 (inactive)
same,normalized growth,"locus YJL095W, strain BCK1 (second series), stronger effect = lower value",1.08 [resistant] (active)
same,normalized growth,"locus YJL095W, strain BCK1, stronger effect = lower value",1.14 (inactive) and 0.943 (inactive)
same,normalized growth,"locus YJL115W, strain asf1, stronger effect = lower value",1.06 (inactive)
same,normalized growth,"locus YJL129C, strain trk1, stronger effect = lower value",1.08 (inactive)
same,normalized growth,"locus YJL134W, strain LCB3, stronger effect = lower value",1.07 [resistant] (active)
same,normalized growth,"locus YJL154C, strain vps35, stronger effect = lower value",1.08 (inactive)
same,normalized growth,"locus YJL164C, strain tpk1, stronger effect = lower value",1.02 (inactive)
same,normalized growth,"locus YJL166W, strain qcr8, stronger effect = lower value",1.03 (inactive)
same,normalized growth,"locus YJL168C, strain set2, stronger effect = lower value",1.1 [resistant] (active)
